Sampled rows, rich in hits. Any-hit rate of the full collection: about 0.67%.
NPR2 activator: human GC-B receptor activators, primary screen, HEK293 GC-B cells, cGMP TR-FRET, EC30 CNP; activation, % at 10 µM; Atrial natriuretic peptide receptor 2 (Homo sapiens), P20594; 0% at EC30 CNP, 100% saturating CNP; hit rate 0.11% among 370,000;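 active means activation at 10 µM reaching about 35% in either raw or pattern-adjusted values, limit read from the data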
GC-A act: GC-A stimulated cGMP production enhancers – HEK293 GC-A cells, cGMP TR-FRET, EC30 ANP, primary screen; Atrial natriuretic peptide receptor 1 (Homo sapiens), P16066; 0% at EC30 ANP, 100% saturating ANP; activation, % at 10 µM; hit rate 0.14% among 370,000; in the data active means activation above about 40%
CaV13 ICDI inh: Disruptors of the CACNA1D IQ motif to Ca2+-dependent inactivation inhibitor domain association, primary screening, Förster resonance energy transfer in intact living … | HEK cells, CFP/YFP FRET ICDI-IQ, plate reader, 10 min; percent FRET-ratio fall versus neutral wells | inhibition, % at 12.3 µM | hit rate 0.098% among 340,000 | AID 743397;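 active means mean replicate inhibition of at least 30% and at least 1% of replicates passing that level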;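 further: 0% = median of the neutral control wells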
Rin1-Abl PPI inh: inhibitors of Rin1-Abl protein binding, primary screen, biochemical, TR-FRET; Tyrosine-protein kinase ABL1 (Homo sapiens) + Ras and Rab interactor 1 (Homo sapiens), …; inhibition, % at 7.35 µM; hit rate 0.4% among 360,000; AID 588664, 2011; in the data active means inhibition above about 5%, passing the limit was not always enough
Rin1 Abl conf: Rin1-Abl binding inhibitor retest, confirmation, biochemical, TR-FRET. shares compounds with Rin1-Abl PPI inh. inhibition, % at 7.35 µM. hit rate 49% among 1,300. purified proteins. AID 602124, 2011
GFP quencher: GFP fluorescence inhibitors and quenchers, artefact control for Rin1-Abl interaction inhibitor project, biochemical | shares compounds with Rin1-Abl PPI inh | inhibitors/quenchers counterscreen | inhibition, % at 6.75 µM | hit rate 8.5% among 1,300 | AID 602125, 2011;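 further: ABL1-eGFP fusion protein alone without its partner RIN1-SBP; 0% = protein with vehicle and 100% = wells lacking protein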
An asterisk follows results filed as active; · = no result shown. Unless noted, no stated cut-off is given here; in the data, active means inhibition above about 6.5%; inactive means the rest.

SMILES	NPR2 activator	GC-A act	CaV13 ICDI inh	Rin1-Abl PPI inh	Rin1 Abl conf	GFP quencher
COC(=O)c1ccc2c(C3(c4c[nH]c5ccccc45)CCN(C(=O)OC(C)(C)C)CC3)c[nH]c2c1	-1	-1	·	·	·	·
Cc1noc(C)c1S(=O)(=O)N(CC(=O)N1CCCC1)c1ccc(C(C)C)cc1	-10	-4	-2	-2	·	·
CCC(NC(=O)c1ccc2c(ccn2Cc2cccc(-c3ccccc3C(=O)O)c2)c1)c1ccccc1 (stereo not drawn)	6	0	·	·	·	·
O=C(OC12CCCN(C1)/C(=C/c1ccccc1)C2)c1ccc(Cl)cc1 (stereo not drawn)	5	0	·	·	·	·
CSC1=NSC2=NC(=O)/C(=C/c3coc4ccccc4c3=O)C(=N)N12	1	6	-17	2	·	·
CC(=O)NC(c1ccco1)c1ccc2cccnc2c1O (stereo not drawn)	·	·	·	7	·	·
Oc1ccc(/C=N/NC(=S)Nc2cccnc2)c(O)c1O	-1	-4	-5	31*	19*	15*
Oc1c(C(c2ccccn2)N2CCCCC2)cc(Cl)c2cccnc12 (stereo not drawn)	4	-2	-16	22*	14*	2
Cc1ccc(-n2c(SCC(=O)NCc3ccco3)nnc2-c2cccnc2)cc1	1	-1	-1	7.4*	8.4*	-4
CN(C)c1cccc(/C=C2\CC3(OC(=O)c4cccc(F)c4)CCCN2C3)c1 (stereo not drawn)	-4	-7	·	·	·	·
CCCCOc1ccc(C(=O)NC2CCCCN(Cc3ccccc3C)C2=O)cc1 (stereo not drawn)	-2	6	·	·	·	·
CCCCNC(=O)NCC1CCN(Cc2ccc(OC)cc2)CC1	-2	1	·	·	·	·
O=C1N(c2ccccc2)C(c2ccc(Cl)cc2)N2CCCN12 (stereo not drawn)	-4	-15	-4	2	·	·
Cc1sc2ncn(CC(=O)NCC(=O)N3CCN(c4ccccc4F)CC3)c(=O)c2c1C	-2	5	-3	26*	0	-6
Cc1ccc(S(=O)(=O)c2nnn3c2nc(N2CCCCC2)c2ccccc23)cc1	26	21	-2	-3	·	·
COc1cc(=O)[nH]c(SCC(=O)Nc2ccc3ccccc3c2)n1	-5	-2	-2	13*	0	0
CC1=C(C(=O)OC(C)C)C2(O)C(=O)c3ccccc3C2(O)N1 (stereo not drawn)	2	-1	-5	13*	-2	-1
COc1ccc(CN2CCC(Oc3ccc(C(=O)N4CCCCC4)cc3)CC2)cc1C	-1	0	-6	15*	10*	-3
CCN(CC)c1ccc(C(=C2C=CC(=[N+](CC)CC)C=C2)c2ccc(N(CC)CC)cc2)cc1	-66	-251	-3	19*	17*	52*
Cc1cccc(Cn2cc(CN3CC(N4CCN(CCOC(=O)c5cc6ccccc6o5)CC4)CS3(=O)=O)nn2)c1 (stereo not drawn)	-1	-1	·	·	·	·
COc1ccc(C(CNC(=O)COc2cc(C)ccc2Cl)N2CCCCC2)cc1 (stereo not drawn)	-7	-9	-7	14*	-1	-4
O=C1N=c2ccccc2=C1c1sc(=S)n(-c2ccc(O)cc2)c1O	4	-7	6	-1	·	·
CC1=C(C(=O)OC(C)C)C(c2cccnc2)C2=C(CCCC2=O)N1 (stereo not drawn)	3	-3	-5	-2	·	·
COc1ccc(C(=O)N/N=C(\C)c2ccc3c(c2)C2C=CCC2C(c2ccccc2)N3)cc1 (stereo not drawn)	·	·	·	-2	·	·
CN(C(=O)c1ccc(NC(=O)Cc2ccc(NC(=O)C3CCN(C(=O)C4CCCCC4)CC3)cc2)cc1)C1CC1	3	4	-10	68*	66*	-1
SMILES	NPR2 activator	GC-A act	CaV13 ICDI inh	Rin1-Abl PPI inh	Rin1 Abl conf	GFP quencher
O=C(Nc1cccc2nsnc12)C1CC(=O)N(c2ccccc2)C1 (stereo not drawn)	0	2	-3	10*	-5	-1
C[C@@H]1OCN(C)[C@H]2C[C@H]3c4[nH]c5cccc(-c6ccc7c(c6)OCO7)c5c4CCN3C[C@@H]12	-2	5	·	·	·	·
Cc1cc(C(=O)N/N=C2\CCCc3ccccc32)c(C)o1	-4	3	-4	11*	-1	-2
CCCCCC1NC(=O)NC1CCCCCC(=O)O (stereo not drawn)	3	2	-6	14*	14*	0
O=C(N1CCC(C(O)(c2ccccc2)c2ccccc2)CC1)n1ncc(C(O)(c2ccccc2)c2ccccc2)n1	2	-5	·	·	·	·
Nn1c(SCc2cccc3ccccc23)nnc1-c1cc(-c2ccc(F)cc2)n[nH]1	-11	-1	·	·	·	·
CCC(=O)NC(c1ccc(C)cc1)c1ccc2cccnc2c1O (stereo not drawn)	1	2	-6	11*	6.8*	2
COc1ccc(S[C@]2(C(=O)N3CCN(c4ncccn4)CC3)CC(=O)N(C(=O)CCc3ccccc3)[C@@H]2c2ccc(OC)cc2)cc1	5	5	·	·	·	·
COC(=O)C1CN(C2CCCC2)CCS(=O)(=O)N1Cc1ccc(C(F)(F)F)cc1 (stereo not drawn)	-1	-3	·	·	·	·
CN(C)CCCNC(=O)c1ccc(-c2cc(O)c3ncccc3c2)cc1	-10	-6	-5	25*	31*	19*
COc1cccc(C2(O)CCN(C(=O)c3cccs3)CC2)c1	3	1	-4	6.7*	1	0
CCc1cccc2c(C(C)c3ccccc3O)c[nH]c12 (stereo not drawn)	-6	-4	·	·	·	·
CCNc1nc(N2CCCCC2)nc(-n2nnc(C(=O)OCC)c2C)n1	-2	-3	-6	5.8*	2	1
COC(=O)C1CN(Cc2ccc(OC)cc2)CCS(=O)(=O)N1Cc1ccccc1 (stereo not drawn)	-5	-5	·	·	·	·
O=C1Nc2ccccc2N=C(c2ccccc2)c2ccccc21	-2	-9	-2	5.9*	2	-3
Cc1ccc(C(=O)O/N=C(\N)c2cccnc2)cc1[N+](=O)[O-]	0	2	-3	6.9*	-1	-2
COc1ccc(Cn2c(=O)[nH]c3cc(C(=O)NC4CCN(Cc5ccccc5)CC4)ccc32)cc1	11	4	-15	12*	16*	-1
CC(=O)c1c(C)[nH]c(C(=O)Nc2ccccc2N2CCOCC2)c1C	8	8	-2	4.7*	-3	0
COc1cc2nc(N3CCN(c4cc(C)ccc4C)CC3)nc(N)c2cc1OC	-2	-22	-3	3	·	·
COc1ccc(C(=O)N[C@H]2CC[C@@]34CCCN3C(=O)CCC[C@H]4[C@H]2C)cc1	5	1	·	·	·	·

Screening results: PubChem, several laboratories
